# Test results taken from ChEMBL document CHEMBL3988442, “University of Dundee, Small-Polar-MMV Screening Library” (2021).
# Hit rate of the full screen: of about 48,000 compounds, about 13,000 (27%) showed an effect of 50% or more. Some of the results follow.
# Tested on: Wolbachia pipientis
# Test: Anti-Wolbachia Cell-Based Screen
# Type: functional
# Design: scale not given: in the data most compounds retested in dose-response had high values
# Details: 5 µM
row,Structure (SMILES),Percent Effect [%]
1,Cc1cccc(-n2cc(CNc3ncnc4c3CCNCC4)cn2)c1,94.66
2,CCCOc1cccc(C(=O)N2CCCC(n3cncn3)C2)c1 (centres undefined),99.87
3,CC1c2ccsc2CCN1Cc1cc2c(cc1O)OCO2 (centres undefined),137.7
4,CN(CC1(O)CCCC1)C(=O)c1cccc(Nc2cnccn2)c1,136.4
5,CC(C)N1CCC(c2n[nH]cc2S(C)(=O)=O)CC1,115.7
6,CC(C)(C)NC(=O)C1CCCCN1Cc1nccn1CC(F)(F)F (centres undefined),-2.197
7,c1ccc(CNc2ncc(CN3CCCN4CCC[C@H]4C3)cn2)cc1,-5.428
8,CCN(CC(=O)NC(C)C)S(=O)(=O)N1CCCC(C)C1 (centres undefined),-4.686
9,Cc1ccc(NC(=O)N(C)CC(O)COCCOC(C)C)c(Br)c1 (centres undefined),-14.49
10,CCOCC(=O)N(C)c1ccc(F)c(Cl)c1,11.18
11,CCOCCCNC(=O)CN(c1ccc(F)c(F)c1)S(C)(=O)=O,103.3
12,CCCNC(=O)CN1CCOC(CC)C1 (centres undefined),-15.19
13,CC[C@@]1(O)CCN(C(=O)c2ccc(CN3CCCCCC3)cc2)C[C@H]1O,-35.93
14,CO[C@H]1CCN(S(=O)(=O)c2cccs2)[C@H]1Cc1cccnc1.O=C(O)C(F)(F)F,-2.032
15,COC(=O)c1cccc(CNC(=O)c2cc(C(C)C)n(C)n2)c1,-2.718
16,OC1(CNc2ccc(Br)cn2)CCSCC1,5.842
17,CC(C)N1CCCC(Cc2cncc(Br)c2)CC1 (centres undefined),135.8
18,COCc1nnc(C(=O)N(C)Cc2ccc(OC)cc2)o1,-21.92
19,CCn1c(C2CCN(Cc3cc(C)n(NC(C)=O)c3C)CC2)n[nH]c1=O,1.026
20,COc1ccc(OC)c(C(O)CNC(=O)Nc2ccc(F)cc2F)c1 (centres undefined),81.01
21,Cc1nc(CN2CCOC(CN(C)c3cccnn3)C2)cs1 (centres undefined),1.717
22,Cc1cc(N(C)C)nc(C2COCCN2Cc2cc(C)on2)n1 (centres undefined),106.1
23,O=C(N[C@@H]1CN(Cc2cccs2)[C@@H]2CCCO[C@@H]21)c1cscn1.O=C(O)C(F)(F)F,6.119
24,CC(C)CN1CC2(CCN(C(=O)C3CSC(C)(C)C(=O)N3)CC2)CC1=O (centres undefined),-2.858
25,Cc1csc(CN(C)c2cc(C)nc3c(C)c(C)nn23)n1,83.18

row,Structure (SMILES),Percent Effect [%]
1,CCC(NC(=O)c1cccc(N2CCCC2=O)c1)c1ccc(OC)cc1 (centres undefined),-14.69
2,CCCc1nc(CNc2nc(C)nc3oc(C)nc23)cs1,-12.23
3,CC1CCCN(CCNC(=O)c2ccn(-c3ccccc3)n2)C1 (centres undefined),-2.104
4,Cc1ccc(CNC(=O)Cn2ncc3c2c(C)nn3C)cc1,2.775
5,O=C(NC[C@H]1OC[C@@H]2CCN(c3ncccn3)C[C@@H]21)c1ccnnc1,8.157
6,Clc1cc(N2CCC(N3CCCC3)CC2)nc2[nH]ccc12,113
7,CC(NC(=O)NCCc1cnn(C)c1)c1ccc(Cl)s1 (centres undefined),7.772
8,COc1ccnc(N2CCN(CC(=O)N3CCOCC3)CC2)n1,3.835
9,CCN(Cc1nc(COC)no1)Cc1cccnc1NC(=O)C(C)(C)C,-4.491
10,O=C(NC1COC2(CCN(Cc3ccccn3)CC2)C1)c1ccccn1.O=C(O)C(F)(F)F (centres undefined),-3.603
11,Cc1nn(C)c(N(C)C)c1CNCCCN(C)S(C)(=O)=O,-15.04
12,Cc1noc(C)c1CN(C)Cn1nccc1-c1cccnc1,-3.571
13,COc1cc(C(=O)N2CC[C@@H](NC(=O)c3ccccn3)[C@H](O)C2)ccn1,-8.714
14,O=C(c1cnc(NCC2CCCO2)c(Cl)c1)N1CCOCC1 (centres undefined),2.383
15,CNC(=O)[C@@H]1C[C@H](N)CN1Cc1cc2cc(OC)ccc2nc1O,8.618
16,Cc1ncccc1NC(=O)[C@@H]1CC[C@@H]2[C@@H](CCN2Cc2cnn(C)c2)O1.O=C(O)C(F)(F)F.O=C(O)C(F)(F)F.O=C(O)C(F)(F)F,-6.669
17,CCn1cc(CN2CCCC(COc3ccc(F)cc3)C2)cn1 (centres undefined),31.54
18,Cc1nc(N2CCN(C(=O)C(C)(C)C)CC2)cc(-n2cnc(C)c2C)n1,-0.05678
19,CN(C)C(=O)CN1C(=O)CCC12CCN(Cc1cccs1)CC2.O=C(O)C(F)(F)F,103.6
20,Cc1ccsc1[C@@H]1CCN(C(=O)CCOc2ccccc2)C[C@H]1O,-3.102
21,CCC(CNC(=O)C1CCC1)(OC)c1ccccc1 (centres undefined),-1.894
22,Cc1nc2cc(C(=O)N3C[C@@H](C(=O)O)[C@H](C4CC4)C3)ccc2[nH]1,-4.344
23,O=C(COCCOc1ccccc1)N1CCCC(n2ccnc2)C1 (centres undefined),75.36
24,Cc1cnn(CC2CCCN2Cc2cc(=O)n3c(C)csc3n2)c1 (centres undefined),1.323
25,COCCN(CC(N)=O)CC1CCCN(C2Cc3ccccc3C2)C1 (centres undefined),-0.9874

row,Structure (SMILES),Percent Effect [%]
1,COc1cccc2c1OCC(C(=O)N1CCN(C3CCSCC3)CC1)C2 (centres undefined),-19.41
2,CC(C)COC(C)C(=O)NCc1ccc(N(C)C)cc1 (centres undefined),-1.344
3,COc1ccc(OC2CCN(C(=O)[C@@H](N)Cc3c[nH]cn3)CC2)cc1,108.9
4,COc1ccccc1C(=O)N(C)C1CCN(c2ccccn2)CC1,177.1
5,CSc1ncccc1C(=O)NC(C)c1cccc(N2CCOC2=O)c1 (centres undefined),5.443
6,CCc1nc(CN(C)C2CCN(CCNS(=O)(=O)CC)C2)no1 (centres undefined),8.032
7,Nc1ncc(-c2ccc(Cl)cc2)c(C2CCCNC2)n1 (centres undefined),110.4
8,CN1CCN(C(CNC(=O)CCn2cccn2)c2cccs2)CC1 (centres undefined),11.34
9,Cc1nn(C)c(C)c1CC(=O)N1CCCC(n2cccn2)C1 (centres undefined),-0.59
10,CN(CC1CCOC1)S(=O)(=O)c1cccc(C(=O)N2CCCCCC2)c1 (centres undefined),127.8
11,CNC(=O)C(NC(=O)CCc1cccc(OC2CCCC2)c1)C(C)C (centres undefined),-3.816
12,Cn1ccnc1CNc1c(F)cccc1-n1cccn1,-3.206
13,CS(=O)(=O)N1CCO[C@@H]2CN(C(=O)C3CC(F)(F)C3)C[C@@H]2C1,99.59
14,CCS(=O)(=O)N1CCN(C(C)c2ccccc2OC)CC1 (centres undefined),10.43
15,CCOC1CC2(CCN(C(=O)COC)CC2)c2cc(F)ccc21 (centres undefined),-4.976
16,COc1ccc(Cl)cc1CS(=O)(=O)Cc1nc(C)no1,9.011
17,Cc1csc(CN(CC2CCCO2)C(=O)c2ccc(C)nc2C)n1 (centres undefined),-5.335
18,Cn1ncc(NC(=O)Cn2ccc(-c3cccc(F)c3)n2)n1,-3.857
19,Cc1ccc(N2CCN(C(=O)COc3nccc(C)n3)CC2)nn1,-17.48
20,CCc1nc(CC(=O)Nc2cnn(CC3CCCO3)c2)cs1 (centres undefined),-8.649
21,O=c1oc(-c2cccs2)nn1CC(O)c1ccccc1 (centres undefined),2.258
22,O=C1CCC2(CCN(c3cccc(C(F)(F)F)n3)CC2)CN1CCO,4.395
23,O=C(Nc1cnn(CC(=O)N2CCCO2)c1)c1ccccc1,1.203
24,CC(C)S(=O)(=O)N1CCCC(c2nccn2Cc2cccnc2)C1 (centres undefined),-1.301
25,COC(=O)N1CCC(NC(=O)Cn2cc(C)c3ccccc32)CC1,-17.34

row,Structure (SMILES),Percent Effect [%]
1,O=C(Nc1cc(C(F)(F)F)c[nH]c1=O)N1CCOCC1,95.88
2,N#Cc1cc(N2CCC(CS(N)(=O)=O)CC2)c2ccccc2n1,3.151
3,Cc1ccc(O)c(C(=O)N2CCOCC2c2c(C)nn(C)c2C)c1 (centres undefined),110.1
4,CCc1nc(CN2CCCN(CC(=O)Nc3cccnc3)CC2)no1,22.91
5,CCOc1ccc(CC(CNC(=O)c2occc2C)C(N)=O)cc1 (centres undefined),-2.596
6,COc1c(C2CCCN2Cc2csc(C(C)C)n2)c(C)nn1C (centres undefined),4.743
7,Cn1cc(C[C@H]2[C@H](O)CCN2C(=O)C2CCCC2)cn1,-2.611
8,CCc1nc(CN2CCCC(NCc3nnc(C4CC4)o3)C2)no1 (centres undefined),5.014
9,Cc1ccc(-c2nc(CCNC(=O)CCN3CCOC3=O)co2)cc1,4.701
10,CN(C)C(=O)CO[C@H]1CN(Cc2ccc(F)cc2)[C@@H]2CCCO[C@H]12.O=C(O)C(F)(F)F,-2.214
11,CCC(C)(C)N(C)CCOc1cccc(S(C)(=O)=O)c1,103.5
12,CCc1ccc(C(=O)N2CCCC3(CCCC(=O)N3C)C2)cc1 (centres undefined),97.96
13,CCOCCN1CCN(Cc2nnc(-c3ccco3)o2)CC1,1.125
14,COc1ccnc(N2CCC(OCCN3CCCCC3)C2)n1 (centres undefined),-2.392
15,CC(C)(C)c1nnc(CSc2ccccn2)o1,4.822
16,CC(C)CN1C[C@H]2C[C@H](C(=O)N3CCCC3)[C@@H](C1)O2.O=C(O)C(F)(F)F,105.1
17,CS(=O)(=O)c1ccc(OCCNCc2cccc(Cl)c2)cc1,6.711
18,O=C(Cc1cccs1)N1C[C@@H]2COC[C@]2(COc2cccnc2)C1,7.396
19,CCNC(=O)N[C@H]1C[C@@H](Cc2cc(CN3CCCCC3)on2)C1(C)C,1.239
20,CC(=O)NCCNc1nc(-c2ccccn2)nc2c1c(C)nn2C,-13.51
21,CCS(=O)(=O)N1CCC2(CC1)CCn1c(-c3cnn(C)c3)cnc12.O=C(O)C(F)(F)F,2.009
22,CC(C)c1noc(CNc2ccc(OC(F)F)cc2OC(F)F)n1,-33.16
23,Cc1nc(CN2C[C@@H]3CCCO[C@@H]3[C@H](N(C)C(C)C)C2)cs1.O=C(O)C(F)(F)F.O=C(O)C(F)(F)F,-4.847
24,COc1ccccc1CCNC(=O)NC(C)COCC(F)(F)F (centres undefined),-18.36
